Screening data from PubChem BioAssay.
Sm TGR inh: blocks Schistosoma mansoni thioredoxin glutathione reductase | Potency, µM (series often up to 114 µM), for inactives: top-dose activity change, negative = inhibition, usual class: inhibitors | 3% of 360,000 active | Q962Y6 | purified TGR, DTNB reduction, TNB absorbance 405 nm | AID 485364; note: potency is the fitted concentration of half-maximal effect; nearly all actives have a fitted effect of over 60% in size
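First, TGR (20 nM dispensed) and NADPH were mixed with compound. Second, a 15 min room-temperature incubation followed. Third, further NADPH and then DTNB were added to start the reaction. Finally, TNB absorbance was monitored kinetically.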
HCV inhibitor: HCV inhibition. Potency, µM (doses to about 41.8 µM), for inactives: at the top dose activity change, negative = inhibition, actives largely listed as inhibitors. Huh7.5.1 HCVcc-Cre infection, luciferase reporter, 44 h. AID 651820. 3.4% of 340,000 active; note: potency is the fitted concentration of half-maximal effect
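Cells (1,000/well) were plated 4 h before compound, then infected with HCVcc-Cre virus (~0.5 moi). After 44 h further culture, infection was read as luciferase luminescence following a 15 min substrate incubation at room temperature.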
Vaccinia Venus: vaccinia inhibition (Venus reporter) | 0.46% of 330,000 active | Vaccinia virus Venus reporter expression, fluorescence | Potency, µM (doses to about 36.5 µM), without a hit: at the top dose activity change, negative = inhibition, actives largely listed as inhibitors; calls by dose curve; tested in A549 cells; note: potency is the fitted concentration of half-maximal effect; nearly all actives have a fitted effect of over 30% in size
VACV mCherry inh: vaccinia inhibition (mCherry reporter). Potency, µM (titrated, usually from 36.5 µM), without a hit: at the top dose activity change, negative = inhibition, most hits filed as inhibitors. AID 720579. 0.63% of 310,000 active. Vaccinia virus mCherry reporter infection, fluorescence; calls by dose curve; tested in A549 cells; note: potency is the fitted concentration of half-maximal effect; nearly all actives have a fitted effect of over 35% in size
FMDV inh: foot and mouth disease virus antiviral activity; FMDV antiviral cell-based qHTS; Potency, µM (highest dose often 57.9 µM), for inactives: at the top dose activity change, negative = inhibition, usual class: inhibitors; 1.2% of 410,000 active; AID 1159524; calls by dose curve; tested in HEK293T cells; note: read-out not given here; potency is the fitted concentration of half-maximal effect; nearly all actives have a fitted effect of over 45% in size
HCMV antiviral: inhibitors of human cytomegalovirus | HFF cells, HCMV-luciferase reporter, 72 h; stronger effect = lower value | activity change, negative = inhibition, % at 57.5 µM | 4.5% of 410,000 active | AID 1259415; in the data active = activity change below about -60%; inconclusive = no clear call, values can overlap the other calls; inactive = above about -39%
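After 16 h attachment at 37C, HFF cells received test compound and HCMV-luciferase (1 PFU/cell); reporter luminescence read 72 h later, data normalized against buffer-only and known inhibitor Salinomycin.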
Numbers without * were called inactive; ! = a repeat was not active; [ ] = dose if it differs, or a comment. Sampled rows, rich in hits. Any-hit rate of the full collection: about 9.3%. Unless noted, calls come from the whole dose curve; as a rule, active = well fitted curve in the direction sought with a large enough effect; inconclusive = small, poorly fitted or top-dose-only effect, or another doubt; inactive = no such curve, though single readings can be large; an effect the other way counts as inactive or inconclusive. % is set by controls: 0 for no effect and ±100 for the full control effect.

Screening CCN(CC)CCN1C(=O)C(O)=C(C(=O)c2cccs2)C1c1ccc(C)o1 (stereo not given) returned Sm TGR inh 28.2µM*, HCV inhibitor 15.6%, Vaccinia Venus -5.7%, VACV mCherry inh -8.0%, FMDV inh 55.9% and HCMV antiviral 22.1.
`Cc1ccc(S(=O)(=O)N2CCN(Cc3ccccc3)CC2)c(C)c1NS(C)(=O)=O` gave Sm TGR inh 1.0%, Vaccinia Venus 0.5%, VACV mCherry inh -6.0%, FMDV inh -17.1% and HCMV antiviral 2.1.
CCOC(=O)N[C@H](Cc1c[nH]c2ccccc12)C(=O)Nc1cccc(Cl)c1 was read as Sm TGR inh 0.5%, Vaccinia Venus -13.6%, VACV mCherry inh -9.1%, FMDV inh -3.7% and HCMV antiviral 19.0.
Screening CC(C)NC(=O)Nc1ccc(Br)cc1Cl returned Sm TGR inh 20.3%, HCV inhibitor inconclusive, Vaccinia Venus -3.4%, VACV mCherry inh inactive, FMDV inh -22.6% and HCMV antiviral -61.2*.
O=c1c2cc(NC(=S)NC3CCN(Cc4ccccc4)CC3)ccc2nc2n1CCCCC2 was read as Sm TGR inh -29.0%, HCV inhibitor inconclusive, Vaccinia Venus inconclusive, VACV mCherry inh -4.5%, FMDV inh -22.8% and HCMV antiviral -30.7.
For Cc1nn(-c2ccccc2)c(C)c1C(=O)OC(C)C(=O)NC1CCCCC1 (stereo not given) the results were HCV inhibitor 12.6µM*, Vaccinia Venus -13.7%, VACV mCherry inh inactive, FMDV inh inconclusive and HCMV antiviral -35.9.
For CC1C(=O)Nc2ccccc2N1C(=O)c1ccc(Cl)cc1 (stereo not given) the results were Sm TGR inh -9.0%, HCV inhibitor -1.1%, FMDV inh 0.0% and HCMV antiviral 0.5.
`O=C(Nc1ccc(Br)cn1)c1ccc(Cl)s1` gave Sm TGR inh -1.0%, HCV inhibitor inconclusive, Vaccinia Venus -14.9%, VACV mCherry inh -19.2%, FMDV inh 1.6% and HCMV antiviral 73.8.
`c1nnnn1C12CC3CC(CC(C3)C1)C2` gave Sm TGR inh -3.0%, HCV inhibitor 10.2%, Vaccinia Venus -11.2%, FMDV inh -20.3% and HCMV antiviral -63.7*.
For O=C(Cn1c(=O)c(C(F)(F)F)nc2ccccc21)Nc1ccc(Br)cc1F the results were Sm TGR inh 4.8%, Vaccinia Venus 0.4%, VACV mCherry inh -4.2%, FMDV inh -13.5% and HCMV antiviral -2.3.
CCCn1nnc(NC(=S)NC(=O)/C=C/c2ccco2)n1 was read as Sm TGR inh 7.08µM*, HCV inhibitor 13.0%, Vaccinia Venus -14.2%[7.34 µM], VACV mCherry inh -16.7%[7.34 µM], FMDV inh -6.1% and HCMV antiviral -34.0.
For CSCC[C@@H](C(=O)NCCCCCCCCCCC(=O)N1CCN(C(=O)OC(C)(C)C)CC1)n1cc(CCO)nn1 the results were Sm TGR inh 2.6%, HCV inhibitor inconclusive, Vaccinia Venus -21.2%, VACV mCherry inh -1.8%, FMDV inh inconclusive and HCMV antiviral 0.1.
COc1ccccc1C(=O)Nc1ccc(S(=O)(=O)N(C)c2ccccc2)cc1 was read as HCV inhibitor inconclusive, Vaccinia Venus -17.7%, VACV mCherry inh -24.4%, FMDV inh 4.4% and HCMV antiviral -27.7.
For CCOC(=O)c1cnc(SC)nc1Oc1cccc(NS(=O)(=O)c2ccccc2)c1 the results were Sm TGR inh -1.1%, HCV inhibitor 10µM*, FMDV inh 14.5% and HCMV antiviral 5.5.
Screening COc1cc(C(=O)NN=Cc2ccc(N(C)C)cc2)cc(OC)c1OC returned Vaccinia Venus inconclusive, VACV mCherry inh -18.4%, FMDV inh 2.5% and HCMV antiviral -66.3*.
COc1cccc(/C=C/C(=O)OCCN2C(=O)c3ccccc3C2=O)c1 was read as Sm TGR inh -3.5%, HCV inhibitor 8.7%, FMDV inh 1.6% and HCMV antiviral -11.6.
CC1(C)Cc2c(c(-c3ccco3)nc3sc4c(NCCO)ncnc4c23)CO1 was read as Sm TGR inh 14.1µM*, HCV inhibitor 12.6µM*, FMDV inh -29.3% and HCMV antiviral -74.6*.
Screening CCOC(=O)c1c(C)[nH]c(CCC(=O)Nc2ccccc2OCC)c1C returned Sm TGR inh 3.8%, Vaccinia Venus -2.3%, VACV mCherry inh -0.2%, FMDV inh -21.3% and HCMV antiviral inconclusive.
For COc1cccc(-n2cc(C(=O)Nc3ccccc3C(N)=O)c3ccccc3c2=O)c1 the results were Sm TGR inh 4.3%, Vaccinia Venus -9.8%, VACV mCherry inh -19.3%, FMDV inh -24.5% and HCMV antiviral -79.8*.
CCOC(=O)[C@]12Cc3ccc(C)cc3[C@H]1N(C1CCCCC1)C(=O)c1ccccc12 was read as Vaccinia Venus inconclusive, VACV mCherry inh inconclusive, FMDV inh 6.31µM* and HCMV antiviral -101.3*.
O=C(NNC1CC(=O)N(c2ccc(F)cc2)C1=O)c1cccnc1 (stereo not given) was read as Sm TGR inh 7.94µM*, HCV inhibitor 23.8%, Vaccinia Venus -12.4%, VACV mCherry inh -13.0%, FMDV inh 2.8% and HCMV antiviral -21.3.
For CCOC(=O)c1ccc(NC(=O)Cn2c(-c3nonc3N)nc3ccccc32)cc1 the results were Sm TGR inh -10.3%, HCV inhibitor -24.8%, FMDV inh -1.0% and HCMV antiviral -9.7.
`Cc1ccc(S(=O)(=O)NC23CC4CC(CC(C4)C2)C3)cc1` gave Sm TGR inh 3.1%, HCV inhibitor inconclusive, FMDV inh 42.3% and HCMV antiviral -33.1.
O=C(Nc1ccccc1C(=O)Nc1ccc(Br)cn1)c1ccccc1Cl was read as Sm TGR inh -2.1%, HCV inhibitor 12.6µM*, FMDV inh -22.4% and HCMV antiviral 0.0.
For Cc1cccc(C)c1NC(=S)NC(=O)c1ccccc1F the results were Sm TGR inh -18.2%, HCV inhibitor -5.6%, Vaccinia Venus -10.9%, VACV mCherry inh inactive, FMDV inh -18.2% and HCMV antiviral -27.4.
For COc1cccc(CNC(=O)CCS(=O)(=O)c2cccc3nsnc23)c1 the results were Sm TGR inh -7.4%, HCV inhibitor 21.2%, FMDV inh -18.6% and HCMV antiviral 59.5.
